PubChem BioAssay AID1159580 (chemical genetic matrix, 2015)
Hit rate of the full screen: of about 5,500 compounds, about 2,000 (36%) were called active. Another 18% or so got no clear call; they are omitted. No stated cut-off is given here; in the data, active means normalized growth mostly below about 0.91 (no sharp cut-off); inconclusive means no clear call, values can overlap the other calls; inactive means mostly above about 0.92. The list shows a part of the results.

Assay: chemical genetic growth profiling, strain panel (AID 1159580);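 further: tested at 20 µM; growth read once vehicle control cultures reached saturation at 30 °C; 1 = growth at the plate median or of vehicle wells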
Details: growth OD
[1] = S. cerevisiae deletion strains, locus YAL040C, strain CLN3, stronger effect = lower value
[2] = S. cerevisiae deletion strains, locus YCL061C, strain MRC1 (second series), stronger effect = lower value
[3] = S. cerevisiae deletion strains, locus YDR363W, strain ESC2, stronger effect = lower value
[4] = S. cerevisiae deletion strains, locus YER002W, strain NOP16, stronger effect = lower value
[5] = S. cerevisiae deletion strains, locus YJR075W, strain HOC1, stronger effect = lower value
[6] = S. cerevisiae deletion strains, locus YMR263W, strain SAP30, stronger effect = lower value
[7] = S. cerevisiae deletion strains, locus YMR307W, strain GAS1, stronger effect = lower value
[8] = S. cerevisiae deletion strains, locus YNL153C, strain GIM3, stronger effect = lower value
[9] = S. cerevisiae deletion strains, locus YNL175C, strain NOP13, stronger effect = lower value
[10] = S. cerevisiae deletion strains, locus YNL197C, strain WHI3, stronger effect = lower value
[11] = S. cerevisiae deletion strains, locus YNL224C, strain SQS1, stronger effect = lower value
[12] = S. cerevisiae deletion strains, locus YNL322C, strain KRE1, stronger effect = lower value
[13] = S. cerevisiae deletion strains, locus YOR083W, strain WHI5 (second series), stronger effect = lower value
[14] = S. cerevisiae deletion strains, locus YPL241C, strain CIN2, stronger effect = lower value
[15] = S. cerevisiae deletion strains, locus YAL013W, strain DEP1, stronger effect = lower value
[16] = S. cerevisiae deletion strains, locus YBR229C, strain ROT2, stronger effect = lower value
[17] = S. cerevisiae deletion strains, locus YDL101C, strain DUN1, stronger effect = lower value
[18] = S. cerevisiae deletion strains, locus YGR078C, strain PAC10, stronger effect = lower value
[19] = S. cerevisiae deletion strains, locus YLR039C, strain RIC1, stronger effect = lower value
[20] = S. cerevisiae deletion strains, locus YLR262C, strain YPT6, stronger effect = lower value
[21] = S. cerevisiae deletion strains, locus YPL055C, strain LGE1, stronger effect = lower value

Measured: normalized growth

NCC1OC(O[C@@H]2[C@H](O)C(OC3C(O)C(N)CC(N)C3OC3OC(CO)C(O)C(O)C3N)O[C@@H]2CO)C(N)C(O)C1O (stereo partly drawn)
inactive: [1] 1.07 | [2] 1 | [3] 1.02 | [4] 1.02 | [5] 1 | [6] 0.997 | [7] 1 | S. cerevisiae deletion strains, locus YNL128W, strain TEP1, stronger effect = lower value 1.01 | [8] 1.03 | [9] 1.01 | [10] 1.01 | [11] 1.01 | [12] 0.993 | [13] 1.02 | [14] 1

CCc1cc2c(cc1C(=O)CC1(O)C(=O)Nc3ccc(Br)cc31)C(C)(C)CCC2(C)C (stereo not drawn)
inactive: [15] 1.01 | [16] 1.01 | S. cerevisiae deletion strains, locus YCL061C, strain MRC1, stronger effect = lower value 1.02 | [17] 1.02 | S. cerevisiae deletion strains, locus YDL134C, strain PPH21, stronger effect = lower value 1.01 | S. cerevisiae deletion strains, locus YDR150W, strain NUM1, stronger effect = lower value 0.953 | S. cerevisiae deletion strains, locus YEL061C, strain CIN8, stronger effect = lower value 0.978 | [18] 1.02 | S. cerevisiae deletion strains, locus YHR030C, strain SLT2, stronger effect = lower value 1.02 | S. cerevisiae deletion strains, locus YHR087W, strain rtc3, stronger effect = lower value 0.961 | S. cerevisiae deletion strains, locus YJR043C, strain POL32, stronger effect = lower value 1.01 | [5] 0.979 | [19] 1.03 | S. cerevisiae deletion strains, locus YLR058C, strain SHM2 (second series), stronger effect = lower value 1.01 | S. cerevisiae deletion strains, locus YLR085C, strain ARP6, stronger effect = lower value 1.02 | [20] 1.01 | S. cerevisiae deletion strains, locus YML094W, strain GIM5, stronger effect = lower value 0.997 | S. cerevisiae deletion strains, locus YMR219W, strain ESC1, stronger effect = lower value 1 | [6] 1.06 | [7] 0.959 | [8] 1.01 | S. cerevisiae deletion strains, locus YNL298W, strain CLA4 (second series), stronger effect = lower value 0.998 | [12] 1.01 | S. cerevisiae deletion strains, locus YNR030W, strain Alg12, stronger effect = lower value 1.01 | [21] 0.921 | [14] 1.02 | S. cerevisiae deletion strains, locus YPR135W, strain CTF4, stronger effect = lower value 1.06

CC(C)C(=O)c1c(C(C)C)nn2ccccc12
inactive: [15] 0.972 | [1] 1.06 | [2] 0.985 | [3] 0.995 | [4] 0.983 | [18] 0.984 | S. cerevisiae deletion strains, locus YGR229C, strain SMI1, stronger effect = lower value 0.942 | [5] 0.991 | [9] 0.985 | [10] 0.985 | [11] 0.962 | [12] 0.985 | [13] 0.936 | [21] 0.967

CC1=CCC2C3(C)C1=CC(=O)OC3CC1C(C)(C)CC(O)C(O)C12C (stereo not drawn)
inactive: S. cerevisiae deletion strains, locus YBR021W, strain FUR4, stronger effect = lower value 0.993 | [16] 1.02 | S. cerevisiae deletion strains, locus YCL029C, strain bik1, stronger effect = lower value 1 | S. cerevisiae deletion strains, locus YDL035C, strain GPR1, stronger effect = lower value 1.06 | S. cerevisiae deletion strains, locus YDL074C, strain BRE1, stronger effect = lower value 1.07 | [17] 1.01 | S. cerevisiae deletion strains, locus YDL185W, strain tfp1, stronger effect = lower value 0.996 | S. cerevisiae deletion strains, locus YDL192W, strain arf1, stronger effect = lower value 1.01 | S. cerevisiae deletion strains, locus YDR101C, strain arx1, stronger effect = lower value 1.02 | S. cerevisiae deletion strains, locus YDR162C, strain NBP2, stronger effect = lower value 1.02 | S. cerevisiae deletion strains, locus YDR318W, strain mcm21, stronger effect = lower value 0.981 | S. cerevisiae deletion strains, locus YDR388W, stronger effect = lower value 0.994 | S. cerevisiae deletion strains, locus YDR502C, strain sam2, stronger effect = lower value 0.998 | S. cerevisiae deletion strains, locus YER110C, stronger effect = lower value 0.991 | S. cerevisiae deletion strains, locus YER155C, strain BEM2, stronger effect = lower value 1 | S. cerevisiae deletion strains, locus YER167W, strain BCK2, stronger effect = lower value 1.03 | S. cerevisiae deletion strains, locus YGL078C, strain dbp3, stronger effect = lower value 1 | S. cerevisiae deletion strains, locus YGL086W, strain mad1, stronger effect = lower value 0.995 | S. cerevisiae deletion strains, locus YGL248W, strain PDE1, stronger effect = lower value 1.01 | S. cerevisiae deletion strains, locus YGR135W, strain pre9, stronger effect = lower value 0.979 | S. cerevisiae deletion strains, locus YGR252W, strain gcn5, stronger effect = lower value 0.96 | S. cerevisiae deletion strains, locus YHR079C, strain IRE1 (second series), stronger effect = lower value 0.989 | S. cerevisiae deletion strains, locus YHR094C, strain hxt1, stronger effect = lower value 0.99 | S. cerevisiae deletion strains, locus YHR129C, strain ARP1, stronger effect = lower value 1.01 | S. cerevisiae deletion strains, locus YHR200W, strain rpn10, stronger effect = lower value 0.983 | S. cerevisiae deletion strains, locus YIL066C, strain RNR3, stronger effect = lower value 1.05 | S. cerevisiae deletion strains, locus YIL073C, strain SPO22, stronger effect = lower value 1 | S. cerevisiae deletion strains, locus YIL125W, strain kgd1, stronger effect = lower value 1.01 | S. cerevisiae deletion strains, locus YIR030C, strain dcg1, stronger effect = lower value 0.986 | S. cerevisiae deletion strains, locus YJL095W, strain BCK1, stronger effect = lower value 1.03 | S. cerevisiae deletion strains, locus YJL134W, strain LCB3, stronger effect = lower value 1.01 | S. cerevisiae deletion strains, locus YJL168C, strain set2, stronger effect = lower value 0.991 | S. cerevisiae deletion strains, locus YJL187C, strain SWE1 (second series), stronger effect = lower value 1 | S. cerevisiae deletion strains, locus YKL009W, strain mrt4, stronger effect = lower value 1.05 | S. cerevisiae deletion strains, locus YKL068W, stronger effect = lower value 0.993 | S. cerevisiae deletion strains, locus YKL085W, strain MDH1 (second series), stronger effect = lower value 0.991 | S. cerevisiae deletion strains, locus YKL085W, strain MDH1, stronger effect = lower value 0.991 | S. cerevisiae deletion strains, locus YKL190W, strain CNB1, stronger effect = lower value 1.01 | S. cerevisiae deletion strains, locus YKR001C, strain vps1, stronger effect = lower value 1.02 | [19] 1.12 | S. cerevisiae deletion strains, locus YLR058C, strain SHM2, stronger effect = lower value 1.04 | S. cerevisiae deletion strains, locus YLR102C, strain apc9, stronger effect = lower value 0.991 | [20] 1.17 | S. cerevisiae deletion strains, locus YLR268W, strain sec22, stronger effect = lower value 1.03 | S. cerevisiae deletion strains, locus YLR330W, strain CHS5, stronger effect = lower value 1.01 | S. cerevisiae deletion strains, locus YLR371W, strain rom2, stronger effect = lower value 1 | S. cerevisiae deletion strains, locus YLR418C, strain cdc73, stronger effect = lower value 0.97 | S. cerevisiae deletion strains, locus YML016C, strain PPZ1, stronger effect = lower value 1.01 | S. cerevisiae deletion strains, locus YML032C, strain rad52, stronger effect = lower value 1 | S. cerevisiae deletion strains, locus YML124C, strain tub3, stronger effect = lower value 0.993 | S. cerevisiae deletion strains, locus YMR078C, strain ctf18, stronger effect = lower value 0.99 | S. cerevisiae deletion strains, locus YMR223W, strain ubp8, stronger effect = lower value 0.989 | [6] 1.01 | [7] 1.09 | S. cerevisiae deletion strains, locus YNL067W, strain RPL9B, stronger effect = lower value 0.997 | [8] 1.01 | S. cerevisiae deletion strains, locus YNL233W, strain BNI4, stronger effect = lower value 0.999 | S. cerevisiae deletion strains, locus YNL250W, strain rad50, stronger effect = lower value 0.962 | S. cerevisiae deletion strains, locus YNL271C, strain bni1, stronger effect = lower value 1 | S. cerevisiae deletion strains, locus YNL298W, strain CLA4, stronger effect = lower value 1.01 | S. cerevisiae deletion strains, locus YNL307C, strain MCK1, stronger effect = lower value 0.999 | S. cerevisiae deletion strains, locus YNR052C, strain pop2, stronger effect = lower value 0.998 | S. cerevisiae deletion strains, locus YOL012C, strain htz1 0.612 | S. cerevisiae deletion strains, locus YOL147C, strain pex11, stronger effect = lower value 0.998 | S. cerevisiae deletion strains, locus YOR061W, strain CKA2, stronger effect = lower value 1.06 | S. cerevisiae deletion strains, locus YOR069W, strain VPS5, stronger effect = lower value 1.01 | S. cerevisiae deletion strains, locus YOR136W, strain idh2, stronger effect = lower value 0.996 | S. cerevisiae deletion strains, locus YOR144C, strain elg1, stronger effect = lower value 1 | S. cerevisiae deletion strains, locus YOR184W, strain ser1, stronger effect = lower value 1.04 | S. cerevisiae deletion strains, locus YOR316C, strain cot1, stronger effect = lower value 0.989 | [14] 1.01 | S. cerevisiae deletion strains, locus YPR119W, strain clb2, stronger effect = lower value 0.987 | S. cerevisiae deletion strains, locus YPR141C, strain kar3, stronger effect = lower value 1 | S. cerevisiae deletion strains, locus YPR163C, strain tif3, stronger effect = lower value 1 | S. cerevisiae deletion strains, locus YPR167C, strain met16, stronger effect = lower value 0.985 | S. cerevisiae deletion strains, strain wtn01, stronger effect = lower value 1.01 | S. cerevisiae strains, strain wild type, stronger effect = lower value 1.04
